The text below walks through data of PubChem BioAssay (Tox21).

Several values for one entry are separate records, joined by “and”; a condition that tells them apart may be missing. Equal entries are not always repeated. Results filed as inconclusive are left out. Entries that show only a call come without a potency. Activity calls are given as the source filed them. The call rests on the fitted dose curve; in most records, active means well fitted cell-killing curve with a large enough effect in the repeat runs; inconclusive means weak or mixed curves; inactive means no such curve, though single readings can be large or run the other way.
Potency means the concentration at half of the fitted maximal effect.

The first test is described as follows: qHTS assay for identifying genotoxic compounds that show differential cytotoxicity against isogenic chicken DT40 cell lines with known DNA damage response pathways - Rad54/Ku70 mutant cell line (AID 743015). Further: nearly all actives have a fitted effect of over 60% in size. Conditions: DT40 Rad54/Ku70 mutant viability, CellTiter-Glo, 40 h; series mostly up to 66.8 µM. A general note: In qHTS, concentration-response curves come from the screen itself.
As to `O=c1c2ccccc2c(=O)c2c1cc(Cl)c1[nH]c3c([nH]c12)c(Cl)cc1c(=O)c2ccccc2c(=O)c13`, the Potency entry was “inactive”.
The same measure, in the same setting: under `CCN(CC)CCN1C(=O)CN=C(c2ccccc2F)c2cc(Cl)ccc21` stands 26.6 µM (active).
With `CNC(=O)O/N=C(\C)C(C)S(C)(=O)=O` (stereo not given), the Potency result is “inactive”.
Same read-out and setting: to `CCCCCCC[CH2][Sn]([Cl])([Cl])[CH2]CCCCCCC` belongs “inactive”; to `O=C(NC(=O)c1c(F)cccc1F)Nc1ccc(Oc2ccc(C(F)(F)F)cc2Cl)cc1F`, 3.86 µM (active).
For `CN(C)C(=S)SSC(=S)N(C)C`, the Potency was 106 nM (active) and 135 nM (active) and 19.3 nM (active).
Consider `Nc1nc(N)nc(Cl)n1`, for which the Potency entry is “inactive”.
On to `O=[N+]([O-])c1ccc(Cl)c(Cl)c1Cl`, for which the Potency entry is “inactive”.
For `Cc1cccc(Cc2cnc[nH]2)c1C`, the Potency entry is “inactive”.
As for `O=NN(CCO)CCO`, the Potency entry was “inactive”.
On the same count and under the same terms, under `C=CC(=O)[O][Sn]([CH2]CCC)([CH2]CCC)[CH2]CCC` stands 0.686 µM (active).
On the same count and under the same terms, to `CSSC` belongs “inactive”; to `CCC[CH2][Sn]([CH2]CCC)([CH2]CCC)[CH2]CCC`, 8.63 µM (active); to `CCCCON=O`, “inactive”.
On to `CNC(=O)Oc1cc(C)cc(C(C)C)c1`, for which the Potency entry was “inactive”.
As for `CCc1cccc(C)c1N(C(=O)CCl)[C@@H](C)COC`, the Potency is 30.6 µM (active).
Same read-out and setting: to `NC(=O)C(Cl)Cl` belongs “inactive”; to `CN1C(=O)[C@@H](NC(=O)c2cc3ccccc3[nH]2)N=C(c2ccccc2)c2ccccc21`, 18.8 µM (active).
The same measure, in the same setting: under `O=C(N[C@@H]1N=C(c2ccccc2F)c2cccc3c2N(CC3)C1=O)c1cc2ccccc2[nH]1` stands 21.1 µM (active); under `CCCCc1ccccc1`, “inactive”; under `Clc1ccc(C(Cl)(Cl)Cl)cc1Cl`, “inactive”.
For the molecule `CCn1cc[n+](C)c1` (tested in a mixture with another compound), the Potency entry was “inactive”.
Still for that read-out and setting: under `CCCCC(CC)COC(=O)c1ccccc1C(=O)OCC(CC)CCCC` (stereo not given) stands “inactive”; under `CNC(=O)CSP(=O)(OC)OC`, “inactive”.
Same read-out and setting: under `[Cl][Hg][c]1ccccc1` stands 0.0863 µM (active); under `ClCBr`, “inactive”; under `Cc1ccc2cc3c(ccc4ccccc43)c3c2c1CC3`, “inactive”.
Still for that read-out and setting: under `CSC(C)(C)/C=N/O` stands “inactive”; under `CCOP(=S)(NC(C)C)Oc1ccccc1C(=O)OC(C)C` (stereo not given), 17.2 µM (active); under `CC(Cl)CCl` (stereo not given), “inactive”.
`CCOP(=O)(OCC)Oc1nc(Cl)c(Cl)cc1Cl`: the Potency was 60.8 µM (active).
The same measure, in the same setting: to `CNC(C)(C)Cc1ccccc1` belongs “inactive”.
The same measure, in the same setting: to `C[N+]1(C)[C@@H]2CC[C@H]1CC(OC(=O)C(CO)c1ccccc1)C2` (stereo not given in full) belongs “inactive”; to `C=CC(=C)C`, 24.3 µM (active); to `Cc1cnc2c(C(=O)O)c(Cl)ccc2c1`, “inactive”.

A short description of a further test: qHTS assay to identify small molecule antagonists of the androgen receptor (AR) signaling pathway - cell viability counter screen (AID 743033; further: nearly all actives have a fitted effect of over 45% in size). The following applies: AR-bla HEK293 viability, CellTiter-Glo luminescence, 16 h; series mostly up to 58.5 µM.
Consider `O=c1c2ccccc2c(=O)c2c1cc(Cl)c1[nH]c3c([nH]c12)c(Cl)cc1c(=O)c2ccccc2c(=O)c13`, for which the Potency entry was “inactive”.
Same read-out and setting: under `CCN(CC)CCN1C(=O)CN=C(c2ccccc2F)c2cc(Cl)ccc21` stands “inactive”; under `CNC(=O)O/N=C(\C)C(C)S(C)(=O)=O` (stereo not given), “inactive”; under `CCCCCCC[CH2][Sn]([Cl])([Cl])[CH2]CCCCCCC`, “inactive”.
Take `CN(C)C(=S)SSC(=S)N(C)C`: the Potency is 535 nM (active) and 85.9 nM (active) and 34.7 nM (active).
The same measure, in the same setting: under `Nc1nc(N)nc(Cl)n1` stands “inactive”.
On the same count and under the same terms, under `Oc1cc(Cl)c(Cl)c(Cl)c1Cl` stands 53.7 µM (active); under `O=[N+]([O-])c1ccc(Cl)c(Cl)c1Cl`, “inactive”; under `Cc1cccc(Cc2cnc[nH]2)c1C`, “inactive”.
Consider `O=NN(CCO)CCO`, for which the Potency result is “inactive”.
Consider `C=CC(=O)[O][Sn]([CH2]CCC)([CH2]CCC)[CH2]CCC`, for which the Potency is 1.23 µM (active).
Take `CSSC`: the Potency result is “inactive”.
As for `CCC[CH2][Sn]([CH2]CCC)([CH2]CCC)[CH2]CCC`, the Potency was 43.6 µM (active).
As for `CCCCON=O`, the Potency entry is “inactive”.
Still for that read-out and setting: under `CNC(=O)Oc1cc(C)cc(C(C)C)c1` stands “inactive”; under `CCc1cccc(C)c1N(C(=O)CCl)[C@@H](C)COC`, “inactive”; under `NC(=O)C(Cl)Cl`, “inactive”.
Regarding `CN1C(=O)[C@@H](NC(=O)c2cc3ccccc3[nH]2)N=C(c2ccccc2)c2ccccc21`, the Potency entry was “inactive”.
The same measure, in the same setting: under `O=C(N[C@@H]1N=C(c2ccccc2F)c2cccc3c2N(CC3)C1=O)c1cc2ccccc2[nH]1` stands “inactive”.
The same measure, in the same setting: under `CCCCc1ccccc1` stands “inactive”.
Still for that read-out and setting: under `Clc1ccc(C(Cl)(Cl)Cl)cc1Cl` stands “inactive”; under `CCn1cc[n+](C)c1` (tested in a mixture with another compound), “inactive”; under `CCCCC(CC)COC(=O)c1ccccc1C(=O)OCC(CC)CCCC` (stereo not given), “inactive”.
Turning to `CNC(=O)CSP(=O)(OC)OC`, the Potency entry is “inactive”.
On to `[Cl][Hg][c]1ccccc1`, for which the Potency is 1.38 µM (active).
With `ClCBr`, the Potency entry was “inactive”.
On the same count and under the same terms, to `Cc1ccc2cc3c(ccc4ccccc43)c3c2c1CC3` belongs “inactive”; to `CSC(C)(C)/C=N/O`, “inactive”.
The same measure, in the same setting: under `CCNS(=O)(=O)C(F)(F)C(F)(F)C(F)(F)C(F)(F)C(F)(F)C(F)(F)C(F)(F)C(F)(F)F` stands “inactive”; under `CC(Cl)CCl` (stereo not given), “inactive”.
Regarding `CCOP(=O)(OCC)Oc1nc(Cl)c(Cl)cc1Cl`, the Potency result was “inactive”.
Take `CNC(C)(C)Cc1ccccc1`: the Potency result is “inactive”.
Same read-out and setting: to `C[N+]1(C)[C@@H]2CC[C@H]1CC(OC(=O)C(CO)c1ccccc1)C2` (stereo not given in full) belongs “inactive”; to `C=CC(=C)C`, “inactive”; to `Cc1cnc2c(C(=O)O)c(Cl)ccc2c1`, “inactive”.
